Screens: PubChem, ICCB-Longwood Screening Facility, Harvard Medical School
MenB inh: M. tuberculosis MenB inhibitors, primary screen, biochemical, absorbance. 1,4-dihydroxy-2-naphthoyl-CoA synthase (Mycobacterium tuberculosis (strain ATCC 25618 / …. MenB enzyme assay, absorbance read-out. inhibition, % (test concentration not listed). actives 0.43% (n = 100,000); in the data active = inhibition above about 21%, passing the limit was not always enough
MbtI inh: MbtI salicylate synthase inhibitors, primary screen, biochemical, fluorescence intensity. purified MbtI enzyme, fluorescence intensity read-out. inhibition, % (no concentration beside the values). actives 0.89% (n = 100,000). AID 493033, 2011; in the data active = inhibition mostly above about 56%, no sharp cut-off; inactive = mostly below about 77%
Target sequence (P9WFX0 whole entry, looked up): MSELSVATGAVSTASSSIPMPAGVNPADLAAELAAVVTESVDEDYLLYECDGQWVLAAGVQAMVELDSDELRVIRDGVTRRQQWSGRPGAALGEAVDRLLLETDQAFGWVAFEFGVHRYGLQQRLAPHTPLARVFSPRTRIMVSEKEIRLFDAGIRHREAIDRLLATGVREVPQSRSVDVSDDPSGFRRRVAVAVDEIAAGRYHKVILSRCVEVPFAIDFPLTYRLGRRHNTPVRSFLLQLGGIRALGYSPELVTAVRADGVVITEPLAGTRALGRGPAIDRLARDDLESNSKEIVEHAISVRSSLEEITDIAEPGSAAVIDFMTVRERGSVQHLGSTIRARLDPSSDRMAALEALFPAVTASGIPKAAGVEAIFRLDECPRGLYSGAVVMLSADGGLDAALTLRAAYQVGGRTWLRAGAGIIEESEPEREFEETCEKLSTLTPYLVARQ
AID504770: growth inhibition of E. coli YBA685, primary screen, V. cholerae RctB inhibitors | actives 0.27% (n = 130,000) | AID 504770, 2011 | E. coli YBA685 rctB-dependent plasmid, OD600 growth, 3 h; hits give low values | z-score (concentration not given with the values); in the data active = z-score below about -2, passing the limit was not always enough
PV pol inh: poliovirus RdRp elongation inhibitors, primary screen, biochemical, fluorescence polarization, total intensity; % elongation, % (compound at 16.7 µg/mL); AID 588519, 2011; actives 0.66% (n = 150,000); poliovirus polymerase elongation; hits give low values; Genome polyprotein (Poliovirus type 1 (strain Mahoney)), P03300; in the data active = % elongation below about 90%
* hit, by the source's call; / = not tested or not shown. This is a sample that favours compounds with a hit; in the whole collection about 1.5% have one here.

SMILES	MenB inh	MbtI inh	AID504770	PV pol inh
O=C1NCC(COc2cccc3ccccc23)O1 (stereo not given)	/	3.2	-0.65	/
O=C1/C(=C/NCc2ccco2)S(=O)(=O)N(Cc2ccccc2)c2ccsc21	-16.9	-13.2	-0.6	101.0
N#Cc1ccc(NC(=O)CCC(=O)c2cccs2)cc1	-10.1	0.1	1.3	83.0*
C/C(=N\NC(=O)C(F)(F)F)c1ccccc1O	34.1*	1.2	1.05	103.0
CCOCc1cnc(C)nc1NC(C)=O	7.4	0.6	-0.2	99.0
Cc1noc2ncnc(N3CCCC(C(=O)Nc4nccs4)C3)c12 (stereo not given)	1.3	-13.8	-0.8	102.0
CCn1c(=O)cc(OCC(=O)Nc2cccc(OC)c2)c2ccccc21	-27.6	4.5	0.25	100.0
Cc1ccc2nc(C(C)O)[nH]c2c1 (stereo not given)	-1.6	-5.1	0.75	97.0
CCOC(=O)C1=NN(c2ccccc2)C(=O)/C1=C\c1ccc(N(C)C)cc1	-108.8	98.0*	0.45	103.0
CN(C)C(=O)CN1CCNCC1	-16.1	94.0	1.95	107.0
COc1cccc(N2C(=O)CC(Sc3ccccc3N)C2=O)c1 (stereo not given)	/	/	1.45	/
CC(C)CNc1ncnc2c1cnn2-c1ccccc1	-6.1	-22.2	-0.35	103.0
CN(C)C(=S)SCC(=O)Nc1ccccc1	/	-4.7	-0.5	101.0
COc1ccccc1OC(=O)NC(=O)C(F)(F)F	-17.2	-2.8	0.25	111.0
CCOC(=O)c1c(NC(=O)c2ccc(S(=O)(=O)N(CCOC)CCOC)cc2)sc2c1CC(C)(C)NC2(C)C	/	/	/	83.0*
OCC#CCSc1nc2ccccc2o1	38.6*	3.1	0.95	101.0
CCN(CC)C(=O)COc1ccc2ccc(=O)oc2c1	9.0	-42.9	0.05	104.0
O=C(CSc1nnc(-c2cccs2)o1)Oc1ccccc1	/	/	/	94.0
O=c1c2ccccc2n2c(=S)[nH]nc2n1Cc1ccccc1	-106.2	37.9	-0.45	98.0
Cc1ccc(N=C2NN=C(c3ccccc3)C(C(=O)Nc3ccc4c(c3)OCO4)S2)cc1 (stereo not given)	-7.1	39.4	1.05	85.0*
CCN(CC)S(=O)(=O)c1ccc(Cl)c(C(=O)Oc2ccc(C)c(C)c2)c1	-35.7	3.5	0.2	45.0*
COC(=O)c1c(NC(=O)C(F)(F)F)sc2c1CCCC2	-20.1	/	-4.5	88.0*
COc1ccc(C(=O)OCC(=O)c2ccc3[nH]c(=O)[nH]c3c2)c(OC)c1	-16.6	0.9	-0.4	88.0*
C=C1c2c(Cl)ccc(O)c2C(O)=C2C(=O)[C@]3(O)C(O)=C(C(N)=O)C(=O)[C@@H](N(C)C)[C@@H]3[C@@H](O)[C@H]12	4.0	-54.5	-4.25*	102.0
O=c1[nH]c(=S)[nH]nc1-c1ccc(F)c(F)c1	-15.9	100.5*	-0.75	98.0
SMILES	MenB inh	MbtI inh	AID504770	PV pol inh
COCC(=O)Nc1ccccc1C(C)C	1.3	-6.6	-0.75	98.0
CCOc1ccc(-n2c(SCC(=O)NC3CCCC3)nnc2-c2ccoc2C)cc1	36.4*	-3.5	-0.1	100.0
COc1cccc(OC(=O)CSc2nnc(-c3cccs3)o2)c1	/	/	/	90.0*
Cc1nn(-c2ccccc2)c2c1CC1(C(=O)NC(=O)c3ccccc31)C1CCCN21 (stereo not given)	11.1	34.6	1.55	83.0*
COC(=O)C1=C(C)NC(=O)/C1=C\c1ccc(C)cc1	-58.2	13.7	2.6	101.0
O=S(=O)(c1cccs1)c1cccs1	/	/	-0.65	/
COc1ccc(CSc2nnc(C)s2)cc1F	55.9*	0.2	0.95	102.0
CCOc1ccc(-c2csc(Cn3c(CN4CCN(C)CC4)nc4ccccc4c3=O)n2)cc1	-6.2	84.6*	0.1	66.0*
O=C(CC(c1cccs1)N1Cc2ccccc2C1=O)NCCN1CCOCC1 (stereo not given)	2.5	-8.8	-2.15*	101.0
CCn1c(N)c(C(=O)NC)sc1=S	-21.2	86.7*	-0.45	97.0
O=C(CCc1nc2sc3c(c2c(=O)[nH]1)CCCC3)N1CCCCC1	/	/	0.65	/
O=C(CC1SC(N2CCCC2)=NC1=O)Nc1ccc(C(=O)N2CCN(c3ccccn3)CC2)cc1 (stereo not given)	-20.1	7.3	0.85	107.0
CCN1CCN(CCC(=O)Nc2ccc(C)cc2)CC1	37.1*	-1.0	-0.1	100.0
Cc1ccc2nc(CSc3nc4ccccc4n3C)cc(=O)n2c1	16.6	24.8	1.85	102.0
O=C1NC(=O)/C(=C\c2ccccc2C(F)(F)F)S1	-19.9	100.2*	-0.4	103.0
CC(=C/C(=O)O)/C=C/c1ccccc1	-23.2	30.0	0.85	102.0
COCCN1C(=O)c2ccccc2C(C(=O)NCCCN2CCC(C)CC2)C1c1ccc(F)cc1 (stereo not given)	/	-8.9	/	/
Cc1cn([C@H]2C[C@H](N=[N+]=[N-])[C@@H](CO)O2)c(=O)[nH]c1=O	1.4	-20.7	-2.45*	100.0
COc1cccc(OC(=O)CSc2nnc(-c3ccc4c(c3)OCO4)o2)c1	/	/	/	87.0*
Cc1ccc(C(=O)Sc2nc(C)cc(C)n2)cc1	-8.1	77.5*	1.75	103.0
CCCOC(=O)c1ccc(Nc2nc3ccccc3n3c(C)nnc23)cc1	-7.3	2.1	-0.3	100.0
CNC(=O)c1c(C)nc(SCC(=O)OCC(=O)Nc2ccc(C)c(C)c2)c(C#N)c1-c1ccco1	-33.3	2.3	1.6	103.0
COC(=O)C(C(=O)OC)C(Nc1ccccc1)c1ccccc1 (stereo not given)	3.2	/	-0.1	25.0*
O=C(Nc1sc2c(c1C(=O)Nc1cccc(Cl)c1)CCCC2)c1cccs1	/	/	/	77.0*
CN(C)CCN(C(=O)Cc1ccccc1)c1nc2cc3c(cc2s1)OCCO3	-28.5	11.2	-2.3*	101.0
SMILES	MenB inh	MbtI inh	AID504770	PV pol inh
O=C(Nc1ccccc1C(=O)Nc1ccccc1)c1ccc(Cl)cc1	12.5	/	1.5	102.0
CNC(=O)Nc1ccccc1NC1=C(C(=O)OC)CSC1	14.9	68.5	-2.2*	80.0
Cc1cccc(C(N)=S)c1	-17.4	62.0*	-0.2	98.0
Cn1cc(NC(=O)NCCc2ccsc2)c2ccccc2c1=O	-5.5	-7.3	0.45	57.0*
Cc1cccc2nc(-c3ccccn3)c(Nc3ccc(F)cc3)n12	/	/	/	120.0
O=c1[nH]c(Nc2ccccc2)cc2ccccc12	-16.6	65.3	-0.7	76.0*
O=c1[nH]nc(-c2cccc(Br)c2)[nH]1	-10.9	/	-0.2	104.0
COC(=O)c1c(NC(=O)Cc2cccs2)sc2c1CCCC2	39.3*	12.3	1.45	103.0
CN1CCC(N(Cc2ccc3c(c2)OCO3)C(=O)c2cn(Cc3ccccc3)c3ccsc23)CC1	23.5*	-0.1	1.2	104.0
S=c1[nH]ccn1Cc1ccccc1	-1.4	67.9*	-0.45	102.0
CCn1c(CSc2ncccn2)nc2cc(C(=O)O)ccc21	-22.6	7.6	-0.2	86.0
CC(C)(C)c1[nH]oc(=O)c1N=O	/	14.1	-7.35*	/
O=C(CCc1nnc2ccc(NCc3ccccc3)nn12)N1CCCC1	0.0	22.0	2.75	101.0
Clc1ccccc1C1=NC2=S(O1)OC(c1ccccc1Cl)=N2	5.6	80.5*	0.6	96.0
CCOC(=O)CC(NC(=O)N1CCC(CN2CCC(C)CC2)CC1)c1ccccc1 (stereo not given)	/	/	/	49.0*
CCN(CC1COc2ccccc2O1)C(=O)c1cccc(N(C)C)c1 (stereo not given)	-15.3	-10.4	-0.25	102.0
CC(C)N1CSC(=S)N(C(C)C)C1	-5.3	-7.8	-4*	64.0*
Cc1cccc(-c2nnc(C3CCNCC3)o2)c1	-34.5	77.8*	-0.05	102.0
